The record followed here is PubChem BioAssay (NCI).

Each structure is given as a SMILES string. This is part of a sample that, as a whole, favours compounds with a hit. Of some 83,000 tested, about 20% had one in any assay.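 Single-dose data. Exposure time 48 hours. Values below 10 considered active.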 Active and inactive are the calls of the source.

This assay deals with HL-60(TB) leukemia. In words: NCI-60 one-dose screen, 48 h (100 = growth as untreated, 0 = no growth, -100 = all killed). The note with it: 10 µM unless noted.
As to `O=C(O)c1ccc(-c2nn(-c3ccc(C(F)(F)F)cc3)cc2CNc2ccc(Oc3ccccc3)cc2)cc1`, the growth is 35.5% (inactive).
In the case of `Cn1cc(-c2csc(-c3cn(CCOC(N)=O)c4ccccc34)n2)c2cccnc21`, the growth is 86.9% (inactive).
The value for `CC(C)(C)c1ccc([I+]c2ccc(C(C)(C)C)cc2)cc1` was -38.7% (active).
Turning to `Cc1cccc2c1O/C(=C\c1ncc([N+](=O)[O-])n1C)C2=O`, the growth was -9.87% (active).
The value for `CCC1=CC2CN(C1)Cc1c([nH]c3ccccc13)[C@@](C(=O)OC)(c1cc3c(cc1OC)N(C)[C@H]1[C@@](O)(C(=O)OC)[C@H](OC(C)=O)[C@]4(CC)C=CCN5CC[C@]31[C@@H]54)C2` (some centres undefined) was -15.6% (active); that for `Clc1cc(Br)ccc1-c1ccc(CNCC2CCNCC2)o1` was 67.7% (inactive); that for `CC1(O)CCC2CC3OC3(C)CCC3OC3(C)C(O)CC1C2(C)C` (centres undefined) was 137% (inactive).
Regarding `O=C(Cc1ccccc1)Nc1cccc(N=Cc2ccccc2O)c1`, the growth was 100% (inactive).
`CCCC(c1nnnn1C1CCCCC1)N1CCN(C(=O)c2ccco2)CC1` (centres undefined): the growth was 12.6% (inactive).
The value for `O=C(Nc1cccnc1Nc1ccccc1)c1cn(Cc2cccc(Oc3ccccc3)c2)nn1` was 18.9% (inactive); that for `COc1cc(OC)cc(-c2ccc(-c3ccc(C(=N)N)s3)s2)c1` was -71.9% (active).
For `Cc1nn(-c2ccc(Cl)cc2)c(=O)n1CCN1CCOCC1`, the growth is 105% (inactive).
The value for `CCN(CC)CCCC(C)N=C(C1=C(C(=NC(C)CCCN(CC)CC)c2cccc(OC)c2)C(=O)NC1=O)c1cccc(OC)c1` (centres undefined) was -49.3% (active); that for `COc1ccc(-c2ccc(-c3ccc(-c4ccc(C(=N)N)cc4)s3)s2)cc1OC` was 99.1% (inactive).
Next, `O=C(CNc1nnc(-c2ccc(Cl)cc2)o1)Nc1ccc(-c2nc3ccccc3s2)cc1`: 93.7% (inactive); `O=C1C(=O)c2c(nc3ccc(C(F)(F)F)cn23)-c2ccccc21`: -47% (active).
The value for `Cc1nc(NN)c([N+](=O)[O-])c(NN)n1` was 68.1% (inactive); that for `C/C(=C\CCc1ccoc1)CC/C=C(\C)CCCN1CCSCC1` was 73.9% (inactive); that for `COc1ccc2c(c1)OC(N(C(C)=O)C(C)=O)=C(C#N)C2c1ccc(F)cc1` (centres undefined) was -18.9% (active).
Regarding `S=c1[nH]ccn1-c1c(Cl)cccc1Cl`, the growth is 93.5% (inactive).
Take `Oc1ccc(Cl)cc1Cc1cc(Cl)cc(Cl)c1O`: the growth is -11.1% (active).
The value for `CCCCCOC(=O)c1ccccc1O` was 99.4% (inactive); that for `CC(=O)NC1=C(C#N)C(c2ccccc2Cl)c2c(ccc3ccccc23)O1` (centres undefined) was 29.7% (inactive); that for `COc1cc2cc(OC(C)=O)c3cc4c(cc3c2c(OC)c1OC)OCO4` was 96.6% (inactive).
Regarding `CC(=O)C(C(C)=O)c1nc2sc3cc(Cl)ccc3n2c(=N)c1C#N`, the growth is 112% (inactive).
The value for `Cc1cc2oc(=O)cc(CP(=O)(O)O)c2cc1O` was 111% (inactive); that for `COc1cc2c(cc1OCCCCn1c(-c3cc(=O)c4ccccc4o3)nc3ccccc31)N=C[C@@H]1CCCN1C2=O` was 91.2% (inactive).
The value for `CN(Cc1ccccc1)Cc1ccc([N+](=O)[O-])cc1I` was 85% (inactive).
The value for `CCOP(=O)(OCC)/C(C#N)=C/c1c(C)[nH]c2ccccc12` was 96.6% (inactive).
In the case of `COc1ccc2c(c1)oc1c(C)c3c(c(C)c12)C(=O)N(N)C3=O`, the growth is 38.3% (inactive).
The value for `O=C(/C=C/c1ccc(Cl)cc1)c1ccc(Nc2nc(NCCO)nc(Nc3ccc(Cl)cc3)n2)cc1` was 99.4% (inactive); that for `Cc1cc2c3ccccc3ccc2[n+]2ccccc12` was 46.2% (inactive).
The value for `CN1CCCN(C(c2ccccc2)c2ccc(Cl)cc2)CC1` (centres undefined) was 93.5% (inactive); that for `COc1cc(C=O)ccc1OC1OC(COC(C)=O)C(OC(C)=O)C(OC(C)=O)C1OC(C)=O` (centres undefined) was 106% (inactive); that for `O=[N+]([O-])c1cccc(-c2nc3sccn3c2-c2ccnc(NCCCNS(=O)(=O)c3ccc(F)cc3)n2)c1` was -12.9% (active).
The value for `COc1ccc(CNC(=O)C(=O)[C@H](Cc2ccccc2)NC(=O)c2[nH]c3ccccc3c(=O)c2C)cc1` was 110% (inactive); that for `O=C1CCC(C(=O)N/N=C/c2cc(F)ccc2F)N1` (centres undefined) was 99.2% (inactive); that for `c1ccc(COCC[P+](c2ccccc2)(c2ccccc2)c2ccccc2)cc1` was -52.2% (active).
For `NC(=NCCCOc1ccc(F)cc1)Nc1ccc(Cl)c(Cl)c1`, the growth was 48.2% (inactive).
